The values that follow come from PubChem BioAssay (NCATS).

“And” between values parts separate entries of the source, which are not always exact repeats. Identical values can stand only once. Records with an inconclusive call do not appear. A call without a number means that no potency is given here. More than one record can exist for a structure, and the calls need not agree. The source made the active and inactive calls. The call rests on the fitted dose curve; in most records, active means well fitted curve in the direction sought with a large enough effect; inconclusive means small, poorly fitted or top-dose-only effect, or another doubt; inactive means no such curve, though single readings can be large; an effect the other way counts as inactive or inconclusive.
Potency means the concentration at half of the fitted maximal effect.

A short description of one test: P-glycoprotein substrates identified in KB-3-1 adenocarcinoma cell line, qHTS therapeutic library screen (AID 1346986). Further: nearly all actives have a fitted effect of over 60% in size.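 Further: potency is for cytotoxicity meaning loss of cell viability.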 The note with it: KB-3-1 parental cells viability, CellTiter-Glo, 72 h; series mostly up to 44.5 µM. The method in brief:
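Dose-response cytotoxicity, KB-3-1 vs P-gp-high KB-8-5-11, no colchicine in assay medium. Read: CellTiter-Glo at 72 h.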
In general terms: In qHTS, concentration-response curves come from the screen itself.
`CN1CCN(c2cc(C(=O)Nc3ccc4c(c3)-c3c(c(C(N)=O)nn3-c3ccc(F)cc3)CC4)c(Cl)cn2)CC1`: the Potency was 29.1 µM (active).

`CS(=O)(=O)c1ccc(-c2cnc(N)c(C(=O)Nc3ccccc3)n2)cc1`: the Potency entry is “inactive”.

Consider `CN(C)CC(C)(C)CNc1nn2c(-c3ccccc3)nnc2cc1C1CCC1`, for which the Potency result is “inactive”.

For `CC(=O)Nc1nc(C)c(-c2ccc(Cl)c(S(=O)(=O)NCCO)c2)s1`, the Potency was 9.2 µM (active).

Take `CCn1nnc2c(N3CCOCC3)nc(-c3ccc(NC(=O)Nc4ccc(C(=O)N5CCN(C)CC5)cc4)cc3)nc21`: the Potency was 0.058 µM (active).

For the compound `O=C(NCCCNc1nc(Nc2cccc(NC(=O)N3CCCC3)c2)ncc1I)c1cccs1`, the Potency was 11.6 µM (active).

Take `Cn1c(CNc2ccc(C(=N)N)cc2)nc2cc(C(=O)N(CCC(=O)O)c3ccccn3)ccc21`: the Potency entry was “inactive”.

As to `Cc1ccc(C(=O)Nc2cccc(C(F)(F)F)c2)cc1-c1ccc2nc(NCCN3CCOCC3)ncc2c1`, the Potency is 8.2 µM (active).

With `CNC(=O)c1ccc(N2C(=S)N(c3cnc(C#N)c(C(F)(F)F)c3)C(=O)C23CCC3)cc1F`, the Potency entry is “inactive”.

Regarding `C=C1C(=CC=C2CCC[C@]3(C)[C@@H]([C@H](C)C=C[C@H](C)C(C)C)CC[C@@H]23)C[C@@H](O)C[C@@H]1O`, the Potency entry was “inactive”.

With `O=C(Nc1nc2cccc(-c3ccc(CN4CCS(=O)(=O)CC4)cc3)n2n1)C1CC1`, the Potency was 20.6 µM (active).

In the case of `O=C(O)C1(Cc2cccc(Nc3nccs3)n2)CCC(Oc2cccc(Cl)c2F)CC1` (configuration not stated), the Potency was 0.517 µM (active).

In the case of `Clc1ccc2ncc(-c3cccc(NC4CNC4)n3)n2c1`, the Potency entry was “inactive”.

For the compound `CC(C)Nc1cc(C(F)(F)F)cc2nc(NC(=O)c3cccnc3)nn12`, the Potency entry is “inactive”.

As for `O=C(O)CCCc1c[nH]c2ccccc12`, the Potency result was “inactive”.

Take `C=C1C(=CC=C2CCCC3(C)[C@@H]([C@H](C)C=CC=CC(O)(CC)CC)CC[C@@H]23)C[C@@H](O)C[C@@H]1O` (some centres not stated): the Potency entry is “inactive”.

As to `CNc1nccc(-c2cccnc2Oc2cc(C(=O)Nc3cccc(C(F)(F)F)c3)ccc2C)n1`, the Potency entry is “inactive”.

For `CCCCCCCCCC(=O)N[C@@H](Cc1c[nH]c2ccccc12)C(=O)N[C@H](CC(N)=O)C(=O)N[C@@H](CC(=O)O)C(=O)N[C@@H]1C(=O)NCC(=O)N[C@@H](CCCN)C(=O)N[C@@H](CC(=O)O)C(=O)N[C@H](C)C(=O)N[C@@H](CC(=O)O)C(=O)NCC(=O)N[C@H](CO)C(=O)N[C@@H]([C@@H](C)CC(=O)O)C(=O)N[C@@H](CC(=O)c2ccccc2N)C(=O)O[C@@H]1C`, the Potency result is “inactive”.

With `Cc1nc(N)ncc1-c1nc(N2CCOCC2)c2sc(C(C)(C)O)cc2n1`, the Potency was 1.03 µM (active).

`Cc1ccc(CN2CCNCC2)cc1NC(=O)CNc1ccc(F)c(F)c1`: the Potency entry is “inactive”.

Take `CN(C1CCc2c(c3ccccc3n2CC(=O)O)C1)S(=O)(=O)c1ccc(F)cc1` (configuration not stated): the Potency result was “inactive”.

For `Cc1c(Cn2c(C)nc3c(C(=O)O)cc(N4CCOCC4)cc32)cccc1C(F)(F)F`, the Potency entry is “inactive”.

In the case of `CCNC(=O)Nc1ccc2ncc(Nc3ccc(C)cc3)nc2n1`, the Potency entry was “inactive”.

Regarding `CN(C)c1nc(Cc2ccc(NC(=O)c3ccc4ccccc4c3)cc2)nc(Cl)c1CC(=O)O`, the Potency entry was “inactive”.

On to `COC(=O)Nc1ccc(-c2nc(N3CCOCC3)c3cnn(C4CCN(Cc5cccnc5)CC4)c3n2)cc1`, for which the Potency was 1.03 µM (active).

A short description of another test: P-glycoprotein substrates identified in KB-8-5-11 adenocarcinoma cell line, qHTS therapeutic library screen (AID 1346987). Further: nearly all actives have a fitted effect of over 65% in size. The conditions noted are these: KB-8-5-11 (P-gp overexpressing) viability, CellTiter-Glo, 72 h; series mostly up to 44.5 µM. In outline: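 In this qHTS, P-gp-rich KB-8-5-11 cells received library compounds across a concentration range. Viability was quantified by luminescence after 72 h at 37 degree C.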
As to `CN1CCN(c2cc(C(=O)Nc3ccc4c(c3)-c3c(c(C(N)=O)nn3-c3ccc(F)cc3)CC4)c(Cl)cn2)CC1`, the Potency was 23.5 µM (active).

As for `CS(=O)(=O)c1ccc(-c2cnc(N)c(C(=O)Nc3ccccc3)n2)cc1`, the Potency result is “inactive”.

Regarding `CN(C)CC(C)(C)CNc1nn2c(-c3ccccc3)nnc2cc1C1CCC1`, the Potency entry was “inactive”.

`CNC(=O)c1cc(Oc2ccc(NC(=O)Nc3cc(C(C)(C)C)nn3-c3ccc4ncccc4c3)c(F)c2)ccn1`: the Potency was 18.7 µM (active).

As to `O=C(NCCCNc1nc(Nc2cccc(NC(=O)N3CCCC3)c2)ncc1I)c1cccs1`, the Potency is 16.6 µM (active).

In the case of `Cn1c(CNc2ccc(C(=N)N)cc2)nc2cc(C(=O)N(CCC(=O)O)c3ccccn3)ccc21`, the Potency result was “inactive”.

In the case of `Cc1ccc(C(=O)Nc2cccc(C(F)(F)F)c2)cc1-c1ccc2nc(NCCN3CCOCC3)ncc2c1`, the Potency is 16.6 µM (active) and 11.6 µM (active).

Regarding `CNC(=O)c1ccc(N2C(=S)N(c3cnc(C#N)c(C(F)(F)F)c3)C(=O)C23CCC3)cc1F`, the Potency result is “inactive”.

For `CC(C)(C)c1cnc(CSc2cnc(NC(=O)C3CCNCC3)s2)o1`, the Potency entry is “inactive”.

As for `C=C1C(=CC=C2CCC[C@]3(C)[C@@H]([C@H](C)C=C[C@H](C)C(C)C)CC[C@@H]23)C[C@@H](O)C[C@@H]1O`, the Potency result is “inactive”.

For `O=C(O)C1(Cc2cccc(Nc3nccs3)n2)CCC(Oc2cccc(Cl)c2F)CC1` (configuration not stated), the Potency was 0.411 µM (active).

Consider `Nc1nccc(Oc2ccc(NC(=O)c3c[nH]cc(-c4ccc(F)cc4)c3=O)cc2F)c1Cl`, for which the Potency was 23.5 µM (active) and 16.4 µM (active).

In the case of `Clc1ccc2ncc(-c3cccc(NC4CNC4)n3)n2c1`, the Potency result is “inactive”.

Take `O=c1[nH]nc(Sc2ncc([N+](=O)[O-])s2)n1-c1ccc2c(c1)OCCO2`: the Potency is 18.7 µM (active).

As to `CC(C)Nc1cc(C(F)(F)F)cc2nc(NC(=O)c3cccnc3)nn12`, the Potency result is “inactive”.

Consider `O=C(O)CCCc1c[nH]c2ccccc12`, for which the Potency result is “inactive”.

`C=C1C(=CC=C2CCCC3(C)[C@@H]([C@H](C)C=CC=CC(O)(CC)CC)CC[C@@H]23)C[C@@H](O)C[C@@H]1O` (some centres not stated): the Potency entry is “inactive”.

`CNc1nccc(-c2cccnc2Oc2cc(C(=O)Nc3cccc(C(F)(F)F)c3)ccc2C)n1`: the Potency entry was “inactive and 16.4 µM (active)”.

As to `COc1cc2c(Nc3ccc(NC(=O)c4ccccc4)cc3)ncnc2cc1OCCCN1CCOCC1`, the Potency entry is “inactive”.

Take `CCCCCCCCCC(=O)N[C@@H](Cc1c[nH]c2ccccc12)C(=O)N[C@H](CC(N)=O)C(=O)N[C@@H](CC(=O)O)C(=O)N[C@@H]1C(=O)NCC(=O)N[C@@H](CCCN)C(=O)N[C@@H](CC(=O)O)C(=O)N[C@H](C)C(=O)N[C@@H](CC(=O)O)C(=O)NCC(=O)N[C@H](CO)C(=O)N[C@@H]([C@@H](C)CC(=O)O)C(=O)N[C@@H](CC(=O)c2ccccc2N)C(=O)O[C@@H]1C`: the Potency result was “inactive”.

Take `Cc1nc(N)ncc1-c1nc(N2CCOCC2)c2sc(C(C)(C)O)cc2n1`: the Potency is 1.48 µM (active) and 1.64 µM (active).

Consider `Cc1ccc(CN2CCNCC2)cc1NC(=O)CNc1ccc(F)c(F)c1`, for which the Potency result was “inactive”.

On to `CN(C1CCc2c(c3ccccc3n2CC(=O)O)C1)S(=O)(=O)c1ccc(F)cc1` (configuration not stated), for which the Potency entry was “inactive”.

As to `Cc1c(Cn2c(C)nc3c(C(=O)O)cc(N4CCOCC4)cc32)cccc1C(F)(F)F`, the Potency result is “inactive”.

For `CNC(=O)c1ccccc1Nc1nc(Nc2ccc(N3CCOCC3)cc2OC)ncc1Cl`, the Potency was 1.87 µM (active) and 1.64 µM (active).

On to `CC(C)c1cc(C(=O)N2Cc3ccc(CN4CCN(C)CC4)cc3C2)c(O)cc1O`, for which the Potency is 0.092 µM (active).

As to `COc1cc2c(Oc3ccc(NC(=O)C4(C(=O)Nc5ccc(F)cc5)CC4)cc3F)ccnc2cc1OCCCN1CCOCC1`, the Potency was 935 nM (active) and 5.17 µM (active).

Turning to `CCNC(=O)Nc1ccc2ncc(Nc3ccc(C)cc3)nc2n1`, the Potency entry is “inactive”.

Consider `CN(C)c1nc(Cc2ccc(NC(=O)c3ccc4ccccc4c3)cc2)nc(Cl)c1CC(=O)O`, for which the Potency entry is “inactive”.

Take `COC(=O)Nc1ccc(-c2nc(N3CCOCC3)c3cnn(C4CCN(Cc5cccnc5)CC4)c3n2)cc1`: the Potency is 148 nM (active) and 920 nM (active).

With `CC(C)(C)c1cc(C(C)(C)C)c(NC(=O)c2c[nH]c3ccccc3c2=O)cc1O`, the Potency result was “inactive”.

As for `Cc1cc(Nc2cc(N3CCN(C)CC3)nc(C=Cc3ccccc3)n2)n[nH]1`, the Potency is 6.05 µM (active).
